Data reported in PubChem BioAssay (NCI).
This is part of a sample that, as a whole, favours compounds with a hit. Of some 83,000 tested, about 20% had one in any assay.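 Step 1: grow cells in 96-well plates. Step 2: add test compound at a single concentration. Step 3: incubate 48 h. Step 4: record percent growth.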 A number with no mark means an inactive call. The source made the active and inactive calls. Rule for the calls: active = growth percent below 10; inactive = the rest.

System: HL-60(TB) leukemia
Assay: NCI-60 one-dose screen, 48 h (100 = growth as untreated, 0 = no growth, -100 = all killed)
Settings: 10 µM unless noted

SMILES | growth
O=NN(CCCl)C(=O)Nc1ccc(NC(=O)N(CCCl)N=O)cc1 | 94.8%
c1ccc2cc(Cn3cc[n+](Cc4ccc5ccccc5c4)c3)ccc2c1 | -33.6% (active)
CCc1ccc2nc(NC(=O)Cc3csc(NC(=O)c4ccco4)n3)sc2c1 | 74.2%
Cc1cc(=O)c2cc3nc(-c4cccnc4)oc3c(Br)c2o1 | 84.9%
O=C(CNC(=O)c1cccc2ccccc12)Nc1ccccc1Cc1ccccc1 | -15.9% [5 µM] (active)
Cc1ccc(C2NC(=S)N3C(c4ccc(C)cc4)NC(=S)N23)cc1 (centres undefined) | -23.9% (active)
CN(C)c1ccc(/C=C/C(=O)c2ccc(Nc3nc(Nc4ccc(F)cc4)nc(Nc4ccc(Cl)cc4)n3)cc2)cc1 | -70.5% (active)
C=CCn1c(C)nc2cc(Nc3nc(Cl)nc4ccccc34)ccc21 | 84.1%
Cc1ccc(C(=O)O)o1 | 101%
COc1ccc(CNCCCN2C(=O)c3ccc4c5c(ccc(c35)C2=O)C(=O)N(CCCNCCCCNCCCN)C4=O)c(OC)c1OC | 26.2%
Cc1ccc(O)c(NC(=O)c2ccc(CNc3ccnc(C(F)(F)F)c3)cc2)c1 | 9.24% (active)
CCN1CCN(CC(=O)Nc2nc3ccc(NCc4ccc(F)cc4)cc3s2)CC1 | 96.4%
C/C=C(/C)C(=O)O[C@@H]1CC(C)(C)CC2C34OC(=O)[C@@]21CC[C@@]3(C)[C@]1(C)CCC2C(C)(C)C(=O)CC[C@]2(C)C1C[C@@H]4O (some centres undefined) | 6.92% (active)
CCOC(=O)CN1CCC(C(=O)OCC)CC1 | 116%
